In PubChem BioAssay AID588795 (National Center for Advancing Translational Sciences (NCATS), 2011) one finds Potency data, which are given here for 23 compounds.

Structures are written as SMILES. Hit rate of the full screen: of about 390,000 compounds, about 1,400 (0.36%) were called active. Where a call stands in place of a potency, no number is given. Another 2% or so got no clear call; they are omitted. Calls follow the shape of the dose curve; as a rule, active = well fitted inhibition curve with a large enough effect; inconclusive = small, poorly fitted or top-dose-only effect; inactive = no such curve, though single readings can be large or run the other way. This excerpt belongs to a sample that is enriched for actives.
Potency is read from the fitted curve at half-maximal effect.

Sequence of Flap endonuclease 1 (Homo sapiens) (P39748 whole entry, looked up): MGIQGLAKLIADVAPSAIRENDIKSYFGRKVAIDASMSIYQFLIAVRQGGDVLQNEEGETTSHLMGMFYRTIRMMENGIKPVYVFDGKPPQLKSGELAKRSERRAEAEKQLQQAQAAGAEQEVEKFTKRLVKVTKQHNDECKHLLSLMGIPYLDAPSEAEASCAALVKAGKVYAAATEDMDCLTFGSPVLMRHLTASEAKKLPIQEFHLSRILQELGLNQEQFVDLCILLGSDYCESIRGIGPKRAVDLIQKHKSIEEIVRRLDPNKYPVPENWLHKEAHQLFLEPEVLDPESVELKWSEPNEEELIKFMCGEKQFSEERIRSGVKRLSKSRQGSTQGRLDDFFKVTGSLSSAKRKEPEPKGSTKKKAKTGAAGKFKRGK

In this test the target is Flap endonuclease 1 (Homo sapiens) (UniProt P39748). Briefly: qHTS Assay for the Inhibitors of Human Flap endonuclease 1 (FEN1). Also: nearly all actives have a fitted effect of over 65% in size. Conditions: Recombinant FEN1 flap cleavage, fluorescence, 15 min; series mostly up to 114 µM. Summed up:
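Compounds are tested as a concentration series against 10 nM FEN1; after a 15 min room-temperature preincubation, 50 nM substrate starts cleavage, with plate reads at 0 and 15 min. Normalized responses are fitted by a Hill equation.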
Background: Quantitative high-throughput screening tests each substance at several concentrations.
With `CC(C)(C(=O)NO)c1ccccc1`, the Potency result was “inactive”.

For the compound `CCOC(=O)C1CCN(C(c2ccc(F)cc2)c2sc3nc(-c4ccco4)nn3c2O)CC1` (stereo not drawn), the Potency result was “inactive”.

`CCN1/C(=C/c2ccc3ccc(C)cc3[n+]2CC)Sc2ccccc21`: the Potency is 50.1 µM (active).

Take `O=C1CC(c2ccccc2)CC2=C1C(c1ccco1)n1nc(C(F)(F)F)nc1N2` (stereo not drawn): the Potency result was “inactive”.

On to `COc1ccc(CCn2c3c(c(=O)[nH]c2=S)CN(C(C)C)CN3)cc1OC`, for which the Potency result is “inactive”. The figure for `CCN(CC)N=Nc1cccc(NC(C)=O)c1` is 89.1 µM (active). `COc1ccc(OC)c(NC(=O)Cc2cccs2)c1`: the Potency entry is “inactive”. In the case of `Cc1ccc(NC(=O)CN2C(=O)C(c3ccc(F)cc3)=NC23CCCCCC3)c(C)c1`, the Potency was 89.1 µM (active). The value for `CCCCCCC1(C)NC(c2ccc3c(c2)OCO3)=CC(c2ccccc2O)N1` (stereo not drawn) was “inactive”; that for `Cc1csc[n+]1CCC1CCCCC1` was “inactive”; that for `CCC1(C)Cc2c(sc3[nH]c(=S)n(Cc4ccccc4)c(=O)c23)CO1` (stereo not drawn) was “inactive”. With `O=C(O)C(c1ccccc1)N1C(=O)/C(=C\c2ccc(-c3cccc(Cl)c3)o2)SC1=S` (stereo not drawn), the Potency was 17.8 µM (active). Turning to `O=C(NCc1ccccc1)C(=O)NCC(c1ccco1)S(=O)(=O)c1ccc(Cl)cc1` (stereo not drawn), the Potency entry was “inactive”. The entry for `COc1ccc(-c2c(C)c3ccc(O)c(CN4CCN(C)CC4)c3oc2=O)cc1OC` is “inactive”; for `COc1cc2nc(N3CCCN(C)CC3)nc(NC(C)C)c2cc1OC` it is “inactive”.

Consider `CN(C)c1ccc(/C=N\Nc2ccc([N+](=O)[O-])cc2[N+](=O)[O-])cc1Cl`, for which the Potency result was “inactive”.

`O=C(Nc1ccccc1C(F)(F)F)c1nc(S(=O)(=O)Cc2ccccc2F)ncc1Cl`: the Potency entry is “inactive”. For the compound `CCc1c(C)nc2c(OC)cccc2c1Cl`, the Potency entry was “inactive”.

For `O=C(NNC(=O)c1ccccc1O)c1ccccc1O`, the Potency entry was “inactive”. As for `C=COC(=O)N1CCN(/[N+]([O-])=N/Oc2ccc([N+](=O)[O-])cc2[N+](=O)[O-])CC1`, the Potency entry was “inactive”. Consider `COc1ccc(NC(=O)CN2C(=O)C(c3ccccc3)=NC23CCCCCC3)cc1OC`, for which the Potency entry was “inactive”. Turning to `CN(N=O)c1ccc(C=C2c3ccccc3-c3ccccc32)cc1`, the Potency entry was “inactive”. For `CC[n+]1cc(C)ccc1/C=C/c1ccc(N(C)C)cc1`, the Potency entry was “inactive”.
